10 molecules from ChEMBL document CHEMBL2218924, “A broad activity screen in support of a chemogenomic map for kinase signalling research and drug discovery” (Biochem J, 2013) can be followed below.

Experiment [1] has as its target T1, Mitogen-activated protein kinase 12 (Homo sapiens) (UniProt P53778).
T1 sequence (whole entry): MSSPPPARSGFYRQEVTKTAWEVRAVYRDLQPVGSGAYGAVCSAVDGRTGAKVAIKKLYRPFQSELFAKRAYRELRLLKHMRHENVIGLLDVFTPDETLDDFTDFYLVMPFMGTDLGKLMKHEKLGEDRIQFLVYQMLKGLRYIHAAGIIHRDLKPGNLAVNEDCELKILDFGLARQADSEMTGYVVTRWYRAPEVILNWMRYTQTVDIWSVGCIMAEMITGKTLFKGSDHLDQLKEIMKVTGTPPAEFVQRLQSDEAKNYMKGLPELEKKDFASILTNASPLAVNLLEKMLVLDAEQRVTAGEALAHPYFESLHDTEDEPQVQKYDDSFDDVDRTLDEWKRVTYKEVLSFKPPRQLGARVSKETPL
The note with it: at 1 µM.

The target of experiment [2] is T1, Mitogen-activated protein kinase 12 (Homo sapiens). The note with it: at 10 µM.
The target in experiment [3] is Mitogen-activated protein kinase 14 (Homo sapiens) (UniProt Q16539). The following applies: at 1 µM.
For experiment [4] the target is unchanged. The following applies: at 10 µM.
In experiment [5] the target is Mitogen-activated protein kinase 11 (Homo sapiens) (UniProt Q15759). The note with it: at 1 µM.
For experiment [6] the target is unchanged. The following applies: at 10 µM.
Experiment [7] has as its target T2, Mitogen-activated protein kinase 13 (Homo sapiens) (UniProt O15264).
T2 sequence (whole entry): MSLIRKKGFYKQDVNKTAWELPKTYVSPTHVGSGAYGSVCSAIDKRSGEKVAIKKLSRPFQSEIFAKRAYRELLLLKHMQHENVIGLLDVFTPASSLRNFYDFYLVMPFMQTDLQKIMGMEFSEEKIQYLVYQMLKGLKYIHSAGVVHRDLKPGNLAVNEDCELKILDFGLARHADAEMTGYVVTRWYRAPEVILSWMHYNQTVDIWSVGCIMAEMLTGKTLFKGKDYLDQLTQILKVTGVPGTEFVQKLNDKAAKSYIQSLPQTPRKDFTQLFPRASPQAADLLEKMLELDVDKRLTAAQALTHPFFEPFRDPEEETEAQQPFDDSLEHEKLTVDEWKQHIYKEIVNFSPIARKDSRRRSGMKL
The following applies: at 1 µM.

Experiment [8] addresses T2, Mitogen-activated protein kinase 13 (Homo sapiens). The following applies: at 10 µM.
Experiment [9] concerns the target T3, Serine/threonine-protein kinase Sgk1 (Homo sapiens) (UniProt O00141).
T3 sequence (whole entry): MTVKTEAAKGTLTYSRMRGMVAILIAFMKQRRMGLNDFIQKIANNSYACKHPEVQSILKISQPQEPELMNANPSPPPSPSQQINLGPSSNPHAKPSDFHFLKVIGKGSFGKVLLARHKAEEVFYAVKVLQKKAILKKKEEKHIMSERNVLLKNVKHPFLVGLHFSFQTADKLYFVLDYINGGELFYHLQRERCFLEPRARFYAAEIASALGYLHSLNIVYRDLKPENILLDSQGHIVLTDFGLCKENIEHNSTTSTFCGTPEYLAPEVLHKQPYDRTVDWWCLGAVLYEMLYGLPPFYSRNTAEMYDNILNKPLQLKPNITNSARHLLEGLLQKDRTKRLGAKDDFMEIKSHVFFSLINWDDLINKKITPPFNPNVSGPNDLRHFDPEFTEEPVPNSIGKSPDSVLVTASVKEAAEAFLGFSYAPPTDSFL
The following applies: at 1 µM.

The target in experiment [10] is T3, Serine/threonine-protein kinase Sgk1 (Homo sapiens). The following applies: at 10 µM.
The target in experiment [11] is T4, Serine/threonine-protein kinase Sgk2 (Homo sapiens) (UniProt Q9HBY8).
T4 sequence (whole entry): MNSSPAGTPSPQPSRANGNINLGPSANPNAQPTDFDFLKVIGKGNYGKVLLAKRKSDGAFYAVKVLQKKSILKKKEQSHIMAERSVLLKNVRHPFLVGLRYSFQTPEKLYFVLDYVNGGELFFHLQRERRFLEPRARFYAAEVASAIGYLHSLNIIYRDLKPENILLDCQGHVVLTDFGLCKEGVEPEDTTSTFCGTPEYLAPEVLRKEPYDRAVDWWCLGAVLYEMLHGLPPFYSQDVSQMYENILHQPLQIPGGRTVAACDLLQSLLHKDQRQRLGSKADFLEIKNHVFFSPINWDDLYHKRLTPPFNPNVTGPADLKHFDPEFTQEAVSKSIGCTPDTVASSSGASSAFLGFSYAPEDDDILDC
The note with it: at 1 µM.

For experiment [12], the target named is T4, Serine/threonine-protein kinase Sgk2 (Homo sapiens). The following applies: at 10 µM.
The target of experiment [13] is T5, Serine/threonine-protein kinase Sgk3 (Homo sapiens) (UniProt Q96BR1).
T5 sequence (whole entry): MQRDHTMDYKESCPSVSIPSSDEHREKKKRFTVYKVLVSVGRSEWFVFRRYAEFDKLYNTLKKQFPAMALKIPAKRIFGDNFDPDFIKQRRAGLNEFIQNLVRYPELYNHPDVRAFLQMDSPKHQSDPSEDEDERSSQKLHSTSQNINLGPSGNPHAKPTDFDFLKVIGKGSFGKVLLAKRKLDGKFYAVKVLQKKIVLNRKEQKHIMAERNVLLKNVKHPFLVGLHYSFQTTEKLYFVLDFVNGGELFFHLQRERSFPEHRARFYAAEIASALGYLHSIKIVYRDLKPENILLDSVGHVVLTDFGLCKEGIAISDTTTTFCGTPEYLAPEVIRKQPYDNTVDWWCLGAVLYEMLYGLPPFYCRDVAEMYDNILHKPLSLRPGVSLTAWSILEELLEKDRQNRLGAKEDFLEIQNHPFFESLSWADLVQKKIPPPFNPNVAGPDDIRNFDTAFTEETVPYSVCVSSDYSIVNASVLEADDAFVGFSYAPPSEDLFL
The following applies: at 1 µM.

The target in experiment [14] is T5, Serine/threonine-protein kinase Sgk3 (Homo sapiens). The note with it: at 10 µM.
Experiment [15] concerns the target Serine/threonine-protein kinase SIK1 (Homo sapiens) (UniProt P57059). The note with it: at 1 µM.
Experiment [16] shares this target. The following applies: at 10 µM.
Experiment [17] has as its target SRSF protein kinase 1 (Homo sapiens) (UniProt Q96SB4). The following applies: at 1 µM.
The target is the same in experiment [18]. The following applies: at 10 µM.
The target in experiment [19] is SRSF protein kinase 2 (Homo sapiens) (UniProt P78362). The note with it: at 1 µM.
The target is the same in experiment [20]. The note with it: at 10 µM.

The structures appear in SMILES notation.

Chain of SRSF protein kinase 2 (Homo sapiens) (P78362 whole entry, looked up): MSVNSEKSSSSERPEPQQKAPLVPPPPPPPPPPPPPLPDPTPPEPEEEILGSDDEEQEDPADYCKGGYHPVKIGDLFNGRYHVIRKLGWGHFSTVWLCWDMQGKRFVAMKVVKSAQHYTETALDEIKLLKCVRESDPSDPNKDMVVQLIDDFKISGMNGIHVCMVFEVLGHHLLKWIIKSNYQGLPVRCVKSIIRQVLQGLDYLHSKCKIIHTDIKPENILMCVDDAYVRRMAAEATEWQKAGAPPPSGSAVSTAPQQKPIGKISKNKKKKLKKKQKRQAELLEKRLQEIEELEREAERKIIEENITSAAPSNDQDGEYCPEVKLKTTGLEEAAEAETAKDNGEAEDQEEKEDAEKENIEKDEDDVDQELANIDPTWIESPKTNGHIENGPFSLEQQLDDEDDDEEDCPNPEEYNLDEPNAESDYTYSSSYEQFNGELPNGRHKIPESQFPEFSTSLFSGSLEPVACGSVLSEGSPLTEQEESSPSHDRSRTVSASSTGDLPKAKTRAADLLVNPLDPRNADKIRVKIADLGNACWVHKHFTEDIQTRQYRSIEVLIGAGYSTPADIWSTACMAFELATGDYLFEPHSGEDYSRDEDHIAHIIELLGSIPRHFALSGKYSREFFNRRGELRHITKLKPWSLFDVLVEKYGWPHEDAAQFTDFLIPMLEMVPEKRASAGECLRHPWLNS
Chain of Mitogen-activated protein kinase 11 (Homo sapiens) (Q15759 whole entry): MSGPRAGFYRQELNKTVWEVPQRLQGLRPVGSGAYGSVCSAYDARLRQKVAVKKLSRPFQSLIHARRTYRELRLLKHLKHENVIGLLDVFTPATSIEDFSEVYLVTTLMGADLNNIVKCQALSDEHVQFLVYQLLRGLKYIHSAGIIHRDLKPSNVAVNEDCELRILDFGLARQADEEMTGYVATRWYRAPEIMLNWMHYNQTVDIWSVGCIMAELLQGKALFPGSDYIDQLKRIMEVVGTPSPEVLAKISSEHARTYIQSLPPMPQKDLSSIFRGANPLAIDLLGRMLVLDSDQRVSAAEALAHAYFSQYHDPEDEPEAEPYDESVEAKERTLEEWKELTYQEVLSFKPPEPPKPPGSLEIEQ
Chain of Mitogen-activated protein kinase 14 (Homo sapiens) (Q16539 whole entry): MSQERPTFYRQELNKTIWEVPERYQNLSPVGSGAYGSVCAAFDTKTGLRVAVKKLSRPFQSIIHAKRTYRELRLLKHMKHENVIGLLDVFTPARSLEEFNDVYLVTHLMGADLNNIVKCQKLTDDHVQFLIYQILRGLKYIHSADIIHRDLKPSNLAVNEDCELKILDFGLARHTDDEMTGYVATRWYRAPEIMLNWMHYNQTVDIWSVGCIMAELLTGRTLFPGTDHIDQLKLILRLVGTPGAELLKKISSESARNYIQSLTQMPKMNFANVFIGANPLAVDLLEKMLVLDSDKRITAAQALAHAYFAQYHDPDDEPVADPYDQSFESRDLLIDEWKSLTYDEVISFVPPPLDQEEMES
Chain of SRSF protein kinase 1 (Homo sapiens) (Q96SB4 whole entry): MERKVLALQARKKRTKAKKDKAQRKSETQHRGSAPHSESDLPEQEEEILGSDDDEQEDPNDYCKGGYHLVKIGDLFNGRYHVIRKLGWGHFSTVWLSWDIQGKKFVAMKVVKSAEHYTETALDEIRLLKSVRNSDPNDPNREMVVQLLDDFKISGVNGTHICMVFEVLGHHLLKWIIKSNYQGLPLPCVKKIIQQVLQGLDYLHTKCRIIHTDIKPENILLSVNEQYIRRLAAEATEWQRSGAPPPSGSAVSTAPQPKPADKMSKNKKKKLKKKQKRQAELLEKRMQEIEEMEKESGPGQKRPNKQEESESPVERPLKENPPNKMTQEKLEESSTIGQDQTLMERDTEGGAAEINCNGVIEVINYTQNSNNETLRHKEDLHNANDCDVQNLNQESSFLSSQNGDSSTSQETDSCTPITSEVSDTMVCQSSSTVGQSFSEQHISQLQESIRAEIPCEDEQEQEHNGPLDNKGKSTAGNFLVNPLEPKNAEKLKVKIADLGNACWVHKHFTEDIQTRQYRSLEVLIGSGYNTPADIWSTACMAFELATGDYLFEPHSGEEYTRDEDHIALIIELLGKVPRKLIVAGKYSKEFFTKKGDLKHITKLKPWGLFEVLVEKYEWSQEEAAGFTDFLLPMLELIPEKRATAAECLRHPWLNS
Chain of Serine/threonine-protein kinase SIK1 (Homo sapiens) (P57059 whole entry): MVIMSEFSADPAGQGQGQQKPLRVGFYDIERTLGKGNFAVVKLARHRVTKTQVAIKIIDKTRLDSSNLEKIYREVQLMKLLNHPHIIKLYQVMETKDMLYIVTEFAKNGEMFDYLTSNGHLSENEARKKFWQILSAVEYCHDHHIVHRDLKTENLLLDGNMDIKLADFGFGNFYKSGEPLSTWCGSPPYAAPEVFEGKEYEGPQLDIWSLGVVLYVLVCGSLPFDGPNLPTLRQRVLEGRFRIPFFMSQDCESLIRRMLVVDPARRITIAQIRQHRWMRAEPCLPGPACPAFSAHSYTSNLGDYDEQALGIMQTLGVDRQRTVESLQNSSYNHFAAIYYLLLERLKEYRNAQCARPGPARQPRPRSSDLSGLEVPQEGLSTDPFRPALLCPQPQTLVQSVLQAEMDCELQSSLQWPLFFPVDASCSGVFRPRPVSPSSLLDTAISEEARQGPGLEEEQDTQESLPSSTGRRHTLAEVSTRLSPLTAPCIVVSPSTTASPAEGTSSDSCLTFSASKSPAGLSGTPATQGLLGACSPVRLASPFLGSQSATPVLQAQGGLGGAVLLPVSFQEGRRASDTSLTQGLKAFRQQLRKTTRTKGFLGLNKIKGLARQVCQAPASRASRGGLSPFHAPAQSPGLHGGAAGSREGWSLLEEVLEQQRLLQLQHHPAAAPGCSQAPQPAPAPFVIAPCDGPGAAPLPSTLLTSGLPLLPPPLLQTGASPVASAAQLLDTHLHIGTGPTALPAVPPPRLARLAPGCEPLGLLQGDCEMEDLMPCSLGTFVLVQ

In the case of `COc1ccc(Cl)cc1NC(=O)Nc1cc(C)nc2ccccc12`, the figures for the residual activity in [1] and in [2] were 95% and 85%, respectively.

`O=C1Nc2ccc3ncsc3c2/C1=C/c1c[nH]cn1`: the residual activity was determined as 80% in [3]; 74% in [4]; 71% in experiment [5]; 35% in experiment [6]; 50% in experiment [1]; 16% in [2]. Besides, the residual activity in [7] worked out at 62%; in [8], 24%; in experiment [9], 31%; in experiment [10], 7%; in experiment [11], 12%; in experiment [12], 5%. In addition, the residual activity in experiment [13] was found to be 73%; in [14], 21%; in [15] it was 49%; in experiment [16] it was 43%; in experiment [17] it was 102%; in experiment [18], 101%. In addition, in experiment [19], the residual activity was found to be 104%.

Take `N#Cc1c(NC(=O)c2cccc3ccccc23)sc2c1CCCC2`: in experiment [1], the residual activity stood at 96%.

As to `c1ccc(-c2n[nH]cc2-c2ccnc3ccccc23)nc1`, the residual activity in experiment [1] came to 101%.

`O=C1c2ccccc2-c2nc3nnnn3nc21`: the residual activity in [3] was 111%; in experiment [4], 112%; in [5], 102%; in experiment [6] it was 104%; in experiment [1], 130%; in experiment [2] it was 117%. In addition, the residual activity in [7] worked out at 119%; in experiment [8] it was 101%; in experiment [9], 146%; in experiment [10], 71%; in experiment [17], 107%; in [18], 111%. The residual activity in [20] worked out at 101%.

`COc1cc2ncnc(Nc3ccc(OCc4ccccc4)cc3)c2cc1OC`: the residual activity is 102% in [3]; 106% in experiment [4]; 107% in [5]; 102% in experiment [6]; 111% in experiment [1]; 115% in experiment [2]. For the same molecule, the residual activity was 127% in experiment [7]; 109% in experiment [8]; 115% in experiment [9]; 80% in experiment [10]; 89% in experiment [11]; 96% in experiment [12]. The residual activity turned out to be 115% in experiment [13]; 108% in experiment [14]; 82% in experiment [15]; 103% in experiment [16]; 102% in experiment [17]; 116% in experiment [18]. Besides, the residual activity in [19] was 108%; in experiment [20] it was 104%.

For `Nc1ncnc2[nH]nc(Nc3ccc(F)cc3)c12`, the residual activity was 101% in experiment [1] and 96% in [2].

For the molecule `O=c1[nH]c2ccccc2n1C1CCN(Cc2ccc(-c3nc4cc5[nH]cnc5cc4nc3-c3ccccc3)cc2)CC1`, the residual activity in experiment [3] was 75%; in experiment [4], 113%; in [5], 100%; in [6], 103%; in experiment [1], 108%; in experiment [2], 82%. Moreover, the residual activity was 91% in experiment [8]; 106% in experiment [9]; 68% in experiment [10]; 100% in experiment [11]; 74% in experiment [12]; 94% in [13]. The residual activity was found to be 81% in experiment [14]; 115% in experiment [15]; 44% in experiment [16]; 80% in [17]; 97% in experiment [18]; 99% in [19]. Also, in [20], the residual activity was 80%.

For `CO[C@@H]1[C@H](N(C)C(=O)c2ccccc2)C[C@H]2O[C@]1(C)n1c3ccccc3c3c4c(c5c6ccccc6n2c5c31)C(=O)NC4`, the residual activity in experiment [1] came to 104%; in [2] it was 87%.

`COc1cc(OC)c(/C=C2\C(=O)Nc3ccccc32)c(OC)c1`: the residual activity in experiment [3] is 89%; in experiment [4], 85%; in [5], 99%; in experiment [6], 92%; in experiment [1] it was 97%; in experiment [2] it was 96%. Also, the residual activity is 82% in [9]; 86% in experiment [10]; 92% in experiment [13]; 84% in experiment [14]; 106% in [15]; 93% in experiment [16]. Further, the residual activity came out at 104% in [19] and 86% in experiment [20].
